Assay results published in the supplement of paper PMC11732987, “Enantioselective OTUD7B fragment discovery through chemoproteomics screening and high-throughput optimisation” (Communications Chemistry, 2025).

Tests used:
Assay in all cases: log2 ratio of Biotin-Ahx-Ub-VS probe labelling (fragment/DMSO); higher = less target engagement (more negative = stronger competition), active = hit call of the paper (q ≤ 0.05, log2 ratio ≤ -1)
Settings in all cases: compound concentration: 200 uM; treatment time: 3 h
[1] = molecular target: T1, USP19 (UniProt O94966)
T1 sequence (whole entry): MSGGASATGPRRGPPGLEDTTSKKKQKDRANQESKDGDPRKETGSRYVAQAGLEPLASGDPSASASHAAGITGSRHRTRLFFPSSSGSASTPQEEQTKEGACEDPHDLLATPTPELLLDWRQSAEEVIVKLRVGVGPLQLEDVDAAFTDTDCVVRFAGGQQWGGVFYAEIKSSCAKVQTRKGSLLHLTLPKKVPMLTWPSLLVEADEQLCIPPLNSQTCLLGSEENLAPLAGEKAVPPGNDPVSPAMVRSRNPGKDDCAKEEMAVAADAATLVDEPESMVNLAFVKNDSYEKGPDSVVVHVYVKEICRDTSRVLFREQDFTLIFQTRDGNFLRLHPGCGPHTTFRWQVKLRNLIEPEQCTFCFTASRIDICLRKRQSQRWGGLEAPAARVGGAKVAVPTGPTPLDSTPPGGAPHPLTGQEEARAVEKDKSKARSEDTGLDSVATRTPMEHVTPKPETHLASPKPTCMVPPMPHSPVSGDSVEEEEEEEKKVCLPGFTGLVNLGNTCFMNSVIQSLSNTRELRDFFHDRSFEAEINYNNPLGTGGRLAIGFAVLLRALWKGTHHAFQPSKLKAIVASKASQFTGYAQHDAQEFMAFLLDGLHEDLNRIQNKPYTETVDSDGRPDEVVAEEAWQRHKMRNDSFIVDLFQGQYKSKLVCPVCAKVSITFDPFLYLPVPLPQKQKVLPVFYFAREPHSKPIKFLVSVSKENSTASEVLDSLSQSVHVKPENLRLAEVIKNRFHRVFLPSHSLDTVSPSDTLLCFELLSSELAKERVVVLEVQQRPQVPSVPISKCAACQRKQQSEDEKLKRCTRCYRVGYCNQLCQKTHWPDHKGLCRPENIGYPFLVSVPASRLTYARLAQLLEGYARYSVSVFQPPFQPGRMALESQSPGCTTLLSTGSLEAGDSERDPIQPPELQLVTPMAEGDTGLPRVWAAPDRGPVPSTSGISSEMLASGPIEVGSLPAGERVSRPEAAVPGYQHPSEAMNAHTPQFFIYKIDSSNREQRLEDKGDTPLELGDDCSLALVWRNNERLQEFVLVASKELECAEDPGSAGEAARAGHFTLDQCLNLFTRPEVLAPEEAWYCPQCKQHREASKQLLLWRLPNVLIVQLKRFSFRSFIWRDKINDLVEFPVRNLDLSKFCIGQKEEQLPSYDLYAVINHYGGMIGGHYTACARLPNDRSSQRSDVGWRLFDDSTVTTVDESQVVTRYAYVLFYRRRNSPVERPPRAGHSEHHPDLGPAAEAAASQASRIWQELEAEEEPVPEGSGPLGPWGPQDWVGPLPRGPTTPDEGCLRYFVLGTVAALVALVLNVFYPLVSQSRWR
How it was run: (§1)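 HEK293T lysate, 495 µg per sample in Tris/CHAPS/IGEPAL buffer with protease inhibitors, was treated in triplicate with fragment at 200 µM or vehicle for 3 h and then with Biotin-Ahx-Ub-VS at 0.5 µM final for 1 h. Labelled DUBs were NeutrAvidin-enriched, digested with LysC and trypsin, and run by diaPASEF LC-MS/MS. Spectronaut label-free quantities were global-median-normalised, and values are average log2 fragment/vehicle ratios by unpaired t-test on proteins with ≥2 unique peptides.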

[2] = molecular target: T2, USP22 (UniProt Q9UPT9)
T2 sequence (whole entry): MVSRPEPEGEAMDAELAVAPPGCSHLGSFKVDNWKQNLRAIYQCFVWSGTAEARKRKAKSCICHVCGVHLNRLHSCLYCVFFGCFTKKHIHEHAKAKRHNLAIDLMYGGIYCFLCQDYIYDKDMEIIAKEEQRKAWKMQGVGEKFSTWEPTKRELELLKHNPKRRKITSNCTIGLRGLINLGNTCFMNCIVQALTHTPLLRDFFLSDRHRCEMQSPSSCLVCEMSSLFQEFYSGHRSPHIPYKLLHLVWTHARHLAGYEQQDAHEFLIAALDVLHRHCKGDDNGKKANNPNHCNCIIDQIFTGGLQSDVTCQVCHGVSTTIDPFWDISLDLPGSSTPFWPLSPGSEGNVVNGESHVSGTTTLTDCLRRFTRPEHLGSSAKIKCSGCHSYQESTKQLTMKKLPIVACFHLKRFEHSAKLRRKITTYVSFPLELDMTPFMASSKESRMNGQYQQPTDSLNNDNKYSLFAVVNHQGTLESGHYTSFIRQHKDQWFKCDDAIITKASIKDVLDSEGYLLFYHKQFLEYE
How it was run: as §1

[3] = molecular target: USP24 (UniProt Q9UPU5)
How it was run: as §1

[4] = molecular target: T3, USP25 (UniProt Q9UHP3)
T3 sequence (whole entry): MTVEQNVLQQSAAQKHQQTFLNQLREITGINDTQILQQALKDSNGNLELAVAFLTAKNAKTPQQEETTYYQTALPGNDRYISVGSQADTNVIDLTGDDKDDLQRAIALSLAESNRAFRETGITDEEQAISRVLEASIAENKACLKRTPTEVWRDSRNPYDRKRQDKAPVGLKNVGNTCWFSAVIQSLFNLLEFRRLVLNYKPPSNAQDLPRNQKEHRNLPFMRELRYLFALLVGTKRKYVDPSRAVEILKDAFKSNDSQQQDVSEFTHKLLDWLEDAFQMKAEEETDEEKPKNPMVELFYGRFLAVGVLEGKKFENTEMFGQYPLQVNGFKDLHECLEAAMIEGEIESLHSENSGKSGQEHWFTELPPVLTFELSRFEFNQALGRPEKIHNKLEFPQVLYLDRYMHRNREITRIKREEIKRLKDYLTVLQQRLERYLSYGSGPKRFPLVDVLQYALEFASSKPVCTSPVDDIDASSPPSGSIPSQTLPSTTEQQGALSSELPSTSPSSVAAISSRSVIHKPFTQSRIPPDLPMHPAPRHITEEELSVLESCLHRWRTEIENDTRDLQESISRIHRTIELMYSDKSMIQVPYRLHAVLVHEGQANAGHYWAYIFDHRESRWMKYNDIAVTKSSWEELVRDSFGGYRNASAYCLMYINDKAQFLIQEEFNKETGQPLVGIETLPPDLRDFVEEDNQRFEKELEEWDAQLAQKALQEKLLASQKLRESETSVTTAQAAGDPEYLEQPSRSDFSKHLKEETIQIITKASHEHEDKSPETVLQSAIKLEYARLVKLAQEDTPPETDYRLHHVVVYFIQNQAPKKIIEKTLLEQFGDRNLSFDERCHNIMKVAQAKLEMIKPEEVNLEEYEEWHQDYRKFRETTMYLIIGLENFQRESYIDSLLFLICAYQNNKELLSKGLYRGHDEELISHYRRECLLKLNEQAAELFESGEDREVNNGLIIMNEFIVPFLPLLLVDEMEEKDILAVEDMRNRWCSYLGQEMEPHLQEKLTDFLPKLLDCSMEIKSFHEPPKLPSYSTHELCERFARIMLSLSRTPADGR
How it was run: as §1

[5] = molecular target: T4, USP28 (UniProt Q96RU2)
T4 sequence (whole entry): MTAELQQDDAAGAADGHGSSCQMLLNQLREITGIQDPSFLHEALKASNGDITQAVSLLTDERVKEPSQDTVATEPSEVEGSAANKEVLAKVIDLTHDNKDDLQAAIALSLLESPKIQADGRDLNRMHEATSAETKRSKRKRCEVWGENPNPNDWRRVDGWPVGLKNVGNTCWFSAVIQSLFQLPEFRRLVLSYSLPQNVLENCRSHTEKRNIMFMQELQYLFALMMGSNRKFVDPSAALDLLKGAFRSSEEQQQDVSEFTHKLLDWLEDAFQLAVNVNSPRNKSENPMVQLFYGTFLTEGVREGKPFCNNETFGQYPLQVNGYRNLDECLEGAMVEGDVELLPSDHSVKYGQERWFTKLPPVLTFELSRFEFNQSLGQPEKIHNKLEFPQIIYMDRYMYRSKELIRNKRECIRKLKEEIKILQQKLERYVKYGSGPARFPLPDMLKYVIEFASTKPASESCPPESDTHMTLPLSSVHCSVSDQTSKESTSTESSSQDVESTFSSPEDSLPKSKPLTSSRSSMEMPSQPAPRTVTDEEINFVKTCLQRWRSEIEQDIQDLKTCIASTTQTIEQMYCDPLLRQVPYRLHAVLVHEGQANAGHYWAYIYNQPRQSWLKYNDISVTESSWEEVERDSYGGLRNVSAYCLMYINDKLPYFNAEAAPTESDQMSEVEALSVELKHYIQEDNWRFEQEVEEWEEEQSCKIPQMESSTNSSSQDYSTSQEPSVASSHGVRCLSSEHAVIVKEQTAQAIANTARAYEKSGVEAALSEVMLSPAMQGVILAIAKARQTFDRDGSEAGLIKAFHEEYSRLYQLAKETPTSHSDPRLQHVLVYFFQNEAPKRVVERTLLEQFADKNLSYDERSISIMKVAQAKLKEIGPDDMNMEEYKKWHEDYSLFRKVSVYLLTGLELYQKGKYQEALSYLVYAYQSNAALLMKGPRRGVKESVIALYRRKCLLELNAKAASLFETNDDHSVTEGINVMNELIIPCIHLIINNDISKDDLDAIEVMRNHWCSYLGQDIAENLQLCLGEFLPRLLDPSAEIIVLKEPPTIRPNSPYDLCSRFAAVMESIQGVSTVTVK
How it was run: as §1

Measured: log2 ratio of Biotin-Ahx-Ub-VS probe labelling

USP24, sequence (Q9UPU5 whole entry): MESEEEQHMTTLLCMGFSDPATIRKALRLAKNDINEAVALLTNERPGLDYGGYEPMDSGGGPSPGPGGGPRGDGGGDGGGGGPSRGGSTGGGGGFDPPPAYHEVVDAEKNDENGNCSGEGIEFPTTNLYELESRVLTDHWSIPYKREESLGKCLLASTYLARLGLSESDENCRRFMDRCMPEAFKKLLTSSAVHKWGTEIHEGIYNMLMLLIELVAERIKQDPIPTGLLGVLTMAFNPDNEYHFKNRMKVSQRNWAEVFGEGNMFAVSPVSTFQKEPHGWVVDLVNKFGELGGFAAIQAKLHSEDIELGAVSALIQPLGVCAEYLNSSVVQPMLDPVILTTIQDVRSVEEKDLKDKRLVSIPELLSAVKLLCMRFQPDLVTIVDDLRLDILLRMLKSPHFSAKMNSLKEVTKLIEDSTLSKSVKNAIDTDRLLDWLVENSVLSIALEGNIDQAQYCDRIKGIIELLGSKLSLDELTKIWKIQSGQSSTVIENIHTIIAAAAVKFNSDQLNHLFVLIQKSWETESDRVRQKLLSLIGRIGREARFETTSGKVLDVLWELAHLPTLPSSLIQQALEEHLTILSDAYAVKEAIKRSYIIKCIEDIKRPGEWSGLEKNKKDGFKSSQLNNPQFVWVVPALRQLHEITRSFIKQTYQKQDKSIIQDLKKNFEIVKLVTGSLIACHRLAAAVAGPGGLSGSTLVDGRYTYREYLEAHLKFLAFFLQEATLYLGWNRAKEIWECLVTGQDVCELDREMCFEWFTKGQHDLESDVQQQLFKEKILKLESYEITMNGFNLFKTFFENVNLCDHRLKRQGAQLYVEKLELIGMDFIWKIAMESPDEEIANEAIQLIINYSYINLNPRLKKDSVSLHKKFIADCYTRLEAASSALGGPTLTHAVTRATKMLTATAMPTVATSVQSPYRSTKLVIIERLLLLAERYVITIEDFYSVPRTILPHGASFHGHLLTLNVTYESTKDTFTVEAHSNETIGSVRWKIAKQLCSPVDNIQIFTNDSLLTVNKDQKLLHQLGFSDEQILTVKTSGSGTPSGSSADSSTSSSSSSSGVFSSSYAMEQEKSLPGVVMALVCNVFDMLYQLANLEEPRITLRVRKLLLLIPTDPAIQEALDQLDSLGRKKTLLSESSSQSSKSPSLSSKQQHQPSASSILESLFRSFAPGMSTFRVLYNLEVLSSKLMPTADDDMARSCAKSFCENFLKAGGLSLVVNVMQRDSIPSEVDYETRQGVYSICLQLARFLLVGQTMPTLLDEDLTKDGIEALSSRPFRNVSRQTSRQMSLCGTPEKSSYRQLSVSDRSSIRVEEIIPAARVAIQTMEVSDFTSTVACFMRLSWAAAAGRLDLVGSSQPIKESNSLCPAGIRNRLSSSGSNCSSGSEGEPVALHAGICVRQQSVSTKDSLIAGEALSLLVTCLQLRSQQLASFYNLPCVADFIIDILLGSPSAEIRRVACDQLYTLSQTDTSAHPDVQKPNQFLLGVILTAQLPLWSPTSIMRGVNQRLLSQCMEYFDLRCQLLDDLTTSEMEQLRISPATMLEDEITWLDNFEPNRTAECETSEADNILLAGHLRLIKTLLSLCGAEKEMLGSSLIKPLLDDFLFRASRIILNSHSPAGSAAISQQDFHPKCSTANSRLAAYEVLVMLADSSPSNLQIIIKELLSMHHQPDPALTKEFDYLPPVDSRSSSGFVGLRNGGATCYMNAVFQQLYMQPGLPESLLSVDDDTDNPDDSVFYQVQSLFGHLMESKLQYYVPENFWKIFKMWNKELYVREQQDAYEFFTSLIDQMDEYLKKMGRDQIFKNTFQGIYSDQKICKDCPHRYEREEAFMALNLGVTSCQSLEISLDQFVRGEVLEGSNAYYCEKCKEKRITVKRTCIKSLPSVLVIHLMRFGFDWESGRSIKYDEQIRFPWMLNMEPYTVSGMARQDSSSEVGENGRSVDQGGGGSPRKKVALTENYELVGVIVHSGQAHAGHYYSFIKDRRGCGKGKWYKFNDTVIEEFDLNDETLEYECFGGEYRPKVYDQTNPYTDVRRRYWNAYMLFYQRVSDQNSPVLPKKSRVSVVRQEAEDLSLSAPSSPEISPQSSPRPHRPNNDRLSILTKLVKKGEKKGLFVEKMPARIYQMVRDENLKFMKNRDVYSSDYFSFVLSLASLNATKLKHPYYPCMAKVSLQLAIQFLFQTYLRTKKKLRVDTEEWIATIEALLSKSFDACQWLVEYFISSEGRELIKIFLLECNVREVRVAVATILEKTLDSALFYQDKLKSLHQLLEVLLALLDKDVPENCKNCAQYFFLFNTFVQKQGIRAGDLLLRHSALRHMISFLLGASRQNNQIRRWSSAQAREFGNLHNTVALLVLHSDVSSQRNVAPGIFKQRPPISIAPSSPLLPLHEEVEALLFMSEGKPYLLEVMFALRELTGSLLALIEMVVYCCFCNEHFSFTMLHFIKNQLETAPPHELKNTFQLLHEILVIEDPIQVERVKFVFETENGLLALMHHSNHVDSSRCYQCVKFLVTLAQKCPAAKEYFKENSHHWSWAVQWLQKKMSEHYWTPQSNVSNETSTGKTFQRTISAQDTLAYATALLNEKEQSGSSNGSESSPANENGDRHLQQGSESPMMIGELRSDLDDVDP

Cl.O=C(CCl)N1CCN(Cc2ccccc2)CC1
inactive: [1] -0.21 | [2] -0.403 | [3] -0.611 | [4] -0.226 | [5] -0.511
